Rows were chosen to be rich in hits. Some 18% of all compounds tested hit in one or more screens of this group.
DT40 TDP1 CPT – qHTS for Inhibitors of human tyrosyl-DNA phosphodiesterase 1 (TDP1): qHTS in cells in presence of CPT; chicken DT40 Tdp1-/-;hTDP1 cells + 20 nM CPT, ATP luminescence, 48 h; Potency, µM (top dose mostly 46.2 µM), for inactives: at the highest dose activity change, negative = growth inhibition, hits mostly inhibitors; 420,000 tested, 12% active; AID 686979, 2013; further: nearly all actives have a fitted effect of over 55% in size
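Chicken DT40 Tdp1-/- cells complemented with human TDP1, 400 cells/well, exposed to compounds plus 20 nM camptothecin for at least 48 h at 37 C; viability read as ATP content by CellTiter-Glo luminescence.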
VDR inhibitor – Inhibitors of the vitamin D receptor (VDR): qHTS | Vitamin D3 receptor (Homo sapiens), P11473 | VDR-SRC2-3 peptide fluorescence polarization, 2 h | Potency, µM, inactives show max response, negative = inhibition, hits mostly inhibitors | 400,000 tested, 0.93% active | AID 504847, 2011
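Measured by FP: displacement of SRC2-3 coactivator peptide from VDR by library compounds, following a two-hour ambient incubation.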
DT40 TDP1 no CPT – qHTS for Inhibitors of human tyrosyl-DNA phosphodiesterase 1 (TDP1): qHTS in cells in absence of CPT; DT40 Tdp1-/- hTDP1 cells, no CPT, ATP luminescence, 48 h; 420,000 tested, 15% active; Potency, µM (top dose mostly 46.2 µM), for the others: at the highest dose activity change, negative = growth inhibition, usual class: inhibitors; further: nearly all actives have a fitted effect of over 55% in size
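A cellular qHTS used chicken DT40 cells lacking endogenous Tdp1 but carrying stably transfected human TDP1. Compounds were applied without camptothecin, and cell growth kinetics were judged by ATP-dependent luminescence after ≥48 hr.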
TDP1 block – qHTS Assay for Inhibitors of Tyrosyl-DNA Phosphodiesterase (TDP1); Tyrosyl-DNA phosphodiesterase 1 (Homo sapiens), Q9NUW8; recombinant TDP1, AlphaScreen DNA substrate cleavage; Potency, µM (titrated, usually from 130 µM), inactives show at the highest dose activity change, negative = inhibition, most hits filed as inhibitors; 350,000 tested, 0.28% active; AID 485290, 2010; further: nearly all actives have a fitted effect of over 40% in size
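E. coli-derived human Tdp1, 1 nM final. Cpd preinc 15 min RT; substrate 15 nM final, 5 min RT; AS bead mix 10 ug/ml final, 10 min RT. Signal loss = tyrosine-FITC cleavage. No-enzyme wells = max signal.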
GCN5L2 inh – qHTS Assay for Inhibitors of GCN5L2. Histone acetyltransferase KAT2A (Homo sapiens), Q92830. GCN5L2 HAT assay, ThioGlo1 CoA-SH fluorescence. Potency, µM (titrated, usually from 58.9 µM), inactives show at the top dose activity change, negative = inhibition, usual class: inhibitors. 390,000 tested, 0.21% active. AID 504327, 2011
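Titration-based screen in which CoA formation is detected via maleimide probe ThioGlo1 (50uM) turning fluorescent on thiol reaction; substrates H3(1-25) 75uM and acetyl-CoA 70uM, GCN5L2 20nM, 20 min incubation at room temperature.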
PLK1 PBD inh – qHTS for Inhibitors of PLK1-PDB (polo-like kinase 1 - polo-box domain): Primary Screen. Serine/threonine-protein kinase PLK1 (Homo sapiens), P53350. Plk1 PBD binding of FITC phosphopeptide, fluorescence polarization. Potency, µM, without a hit: max response, negative = inhibition, usual class: inhibitors. 360,000 tested, 2.8% active; further: series mostly up to about 57 µM; nearly all actives have a fitted effect of over 65% in size
Target sequence (P53350 whole entry, looked up, the tested form may be a part): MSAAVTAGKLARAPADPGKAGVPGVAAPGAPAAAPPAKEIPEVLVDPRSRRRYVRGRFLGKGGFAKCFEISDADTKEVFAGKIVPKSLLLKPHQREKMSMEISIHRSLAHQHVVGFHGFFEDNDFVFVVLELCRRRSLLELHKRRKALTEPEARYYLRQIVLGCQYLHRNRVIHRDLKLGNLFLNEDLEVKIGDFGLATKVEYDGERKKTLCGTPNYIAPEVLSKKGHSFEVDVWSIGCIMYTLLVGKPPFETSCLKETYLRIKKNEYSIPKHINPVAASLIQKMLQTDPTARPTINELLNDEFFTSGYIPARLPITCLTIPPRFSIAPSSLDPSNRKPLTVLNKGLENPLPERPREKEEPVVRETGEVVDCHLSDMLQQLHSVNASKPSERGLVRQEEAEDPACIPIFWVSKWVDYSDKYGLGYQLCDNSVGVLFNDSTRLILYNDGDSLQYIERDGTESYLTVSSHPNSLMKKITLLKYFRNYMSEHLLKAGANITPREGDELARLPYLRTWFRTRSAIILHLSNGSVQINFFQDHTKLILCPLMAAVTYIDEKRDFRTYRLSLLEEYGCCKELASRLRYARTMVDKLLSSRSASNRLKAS
The depositor's hits bear a star; ? = inconclusive; . = no result given; [ ] = another dose, or the depositor's remark. The call rests on the fitted dose curve; in most records, active means well fitted curve in the direction sought with a large enough effect; inconclusive means small, poorly fitted or top-dose-only effect, or another doubt; inactive means no such curve, though single readings can be large; an effect the other way counts as inactive or inconclusive. On the % scale 0 is the no-effect control and ±100 the full control effect; potency means the concentration at half of the fitted maximal effect.

SMILES	DT40 TDP1 CPT	VDR inhibitor	DT40 TDP1 no CPT	TDP1 block	GCN5L2 inh	PLK1 PBD inh
C/C(Cl)=C\Cn1c(O)c(N=NC(N)=S)c2cc(Br)ccc21	1.3µM*	?	1.6µM*	12%	-6%	-13%
Cc1ccc(Cl)cc1NS(=O)(=O)c1ccc2c(c1)NC(=O)CCS2	.	5%	.	5%	0%	.
CCN1CCN(CCNC(=O)C2CCCN(Cc3nc(-c4cccc(Cl)c4)oc3C)C2)CC1 (centres undefined)	21µM*	-16%	16µM*	4%	-1%	-6%
Cc1cc(C(=O)N2CCN(c3ccccc3F)CC2)c2c(C)nn(-c3ccccc3)c2n1	?	6%	?	3%	-16%	.
COc1ccccc1C(=O)Nc1ccc(Oc2nnc(-c3ccc(C)cc3)c3ccccc23)cc1	?	3%	?	5%	-17%	-8%
Cc1nc(SCC(=O)c2cc(C)n(C3CC3)c2C)c2ccccc2n1	8.2µM*	.	7.3µM*	.	.	-3%
O=C1NC(=Nc2cccc(O)c2)S/C1=C\c1cccc([N+](=O)[O-])c1	2%	?	?	.	-9%	-19%
Brc1ccc(NC2=Nc3ccccc3CC2)cc1	?	?	16µM*	2%	2%	12µM*
COc1ccccc1CCNC(=O)c1ccc2c(c1)c(C)c(C)n2C	7.3µM*	14%	7.3µM*	8%	-2%	.
NS(=O)(=O)c1cccc(NC(=S)NC(=O)C23CC4CC(CC(C4)C2)C3)c1	?	-5%	21µM*	4%	-3%	-10%
Cc1nc(CC(=O)NCC2Cc3cc(F)cc(-c4ccc(F)c(C)c4)c3O2)cs1 (centres undefined)	7%[9.04 µM]	.	13µM*	.	.	.
CC(C)c1ccc(NC(=O)c2ccc(-c3ccnn3C)c3ccoc23)cc1	16µM*	.	21µM*	.	.	9%
O=C(Nc1cccc(C(F)(F)F)c1)c1ccc(-c2ccc(F)c(F)c2)c2ccoc12	?	.	?	.	.	-10%
COc1cc(CNCCO)cc(Cl)c1OCc1ccccc1Cl	?	7%	?	1%	-2%	-1%
Nc1ncnc2c1ncn2[C@H]1CC[C@@H](CO)O1	1.6µM*	8%	2.9µM*	4%	3%	-2%
COc1cccc(/C=N/NC(=S)NCCc2ccccc2)c1	?	1%	?	5%	-17%	-10%
O=c1[nH]c(=O)n(C2CCCCC2)c(O)c1C1=Nc2ccccc2SC(c2ccccc2)C1 (centres undefined)	-9%	9%	-12%	0%	-14%	.
CCN(CC)C(=O)c1ccc2nc(-c3ccccc3)c(-c3ccccc3)nc2c1	?	5%	21µM*	0%	0%	-23%
Cc1ccc(-c2cc(-c3ccccc3Cl)c(C#N)c(N)n2)o1	?	-9%	?	7%	?	?
COc1ccc(CNC(=O)c2nc(SCc3ccccc3F)ncc2Cl)cc1	?	-1%	?	-5%	-5%	.
O=C(O)CCCN1C(=O)/C(=C\c2ccccc2OCc2ccccc2)SC1=S	2%	-25%	2%	.	-17%	27µM*
CCN(CC(=O)NCc1cccs1)CC(=O)Nc1ccccc1C	-5%	-2%	-24%	3%	-1%	-7%
COc1ccc(C(CNC(=O)c2ccc(S(=O)(=O)Nc3ccc(F)cc3)cc2)N(C)C)cc1 (centres undefined)	16µM*	13%	23µM*	8%	-1%	0%
CC1=C(c2ccc(C)cc2)S(=O)(=O)NC1=NCCCN1CCN(c2ccc(F)cc2)CC1	15µM*	7%	15µM*	6%	-5%	.
Cc1ccc(C2CC(c3cccs3)=NN2C(=O)CSc2nc3ccccc3o2)cc1 (centres undefined)	15µM*	-10%	?	-5%	-9%	-7%
SMILES	DT40 TDP1 CPT	VDR inhibitor	DT40 TDP1 no CPT	TDP1 block	GCN5L2 inh	PLK1 PBD inh
Cc1ccc2nc(-c3cccc(NC(=O)c4cccc5c(Cl)cccc45)c3)oc2c1	?	-1%	?	5%	4%	.
COc1ccc2oc(-c3ccc(C)c(NC(=O)c4ccc(N5CCCCC5)c([N+](=O)[O-])c4)c3)nc2c1	-2%	-2%	3%	2%	-4%	.
NS(=O)(=O)c1ccc(NC(=O)/C=C/c2cccc(Cl)c2)cc1	?	6%	?	-3%	0%	-7%
O=C(CSc1nccn1Cc1ccccc1)Nc1ccc2c(c1)OCO2	?	-5%	-1%	7%	11%	.
CCCCN1C2CCCC1CC(NC(=O)c1cccc(Cl)c1)C2 (centres undefined)	?	-24%	23µM*	.	-12%	-7%
COCCn1c(SCC(=O)Nc2ccc3c(c2)OCCO3)nc2c(c1=O)SC(C)C2 (centres undefined)	15µM*	-4%	?	5%	-1%	-17%
Cc1ccc(C(=O)Nc2ccc(N3CCOCC3)c3nonc23)cc1[N+](=O)[O-]	?	-8%	?	6%	-14%	?
N#Cc1cccc(CS(=O)(=O)c2nc3ccccc3s2)c1	.	?	.	7%	.	.
CN1CCN(C(=O)CSc2nc3ccc(NC(=O)c4ccccc4F)cc3s2)CC1	?	-15%	?	.	17%	0%
Cc1nc(N2CCCCC2)c2sc(=S)n(C)c2n1	1%	4%	-14%	7%	1%	-16%
COc1ccc(CC(=O)Nc2cc(S(=O)(=O)Nc3ccc(OC)cc3)ccc2OC)cc1	21µM*	-7%	21µM*	2%	-6%	-9%
Cc1nn(-c2ccccc2)c(C)c1-c1nnc(-c2c(C)nn(-c3ccccc3)c2C)o1	?	11%	18µM*	5%	-7%	3%
COc1ccc(C2NC(=O)C(C#N)=C(S)N2c2cccc(C)c2)cc1OC (centres undefined)	-23%	?	?	-7%	-10%	?
COc1cccc(C(=O)NCC(c2ccc(N(C)C)cc2)N2CCOCC2)c1OC (centres undefined)	15µM*	0%	16µM*	6%	2%	.

Compound activity as filed in PubChem.
